The text below walks through data of PubChem BioAssay (Tox21).

Each structure is given as a SMILES string. “And” between values parts separate entries of the source, which are not always exact repeats. Identical values can stand only once. Records with an inconclusive call do not appear. A structure can be active in one record and inactive in another. The source made the active and inactive calls. The call rests on the fitted dose curve; in most records, active means well fitted curve in the direction sought with a large enough effect in the repeat runs; inconclusive means weak or mixed curves; inactive means no such curve, though single readings can be large; an effect the other way counts as inactive or inconclusive.

A short description of test [1]: qHTS RealTime-Glo MT Cell Viability Assay in HepG2 cells - 40 hour (AID 1224870). Further: nearly all actives have a fitted effect of over 50% in size. In a few lines: (§1)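 Real-time viability: cells seeded at 600 per well together with NanoLuc and cell-permeant prosubstrate, compounds added after 5 h incubation. Luminescence tracked at 0, 8, 16, 24, 32 and 40 h of exposure.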
A general note: In qHTS, concentration-response curves come from the screen itself.

Test [2] can be described thus: A CellTox Green Cytotoxicity Assay to monitor cytotoxicity in HEK293 cells - 40 hour (AID 1224871). Further: nearly all actives have a fitted effect of over 45% in size. Further: potency means the concentration at half of the fitted maximal effect. The method, boiled down: (§2)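 Real-time, in one plate: 600 HEK293 cells/well with dead-cell DNA dye, pinned compound after 5 h, 37 C incubation over 40 h; viable cells give no appreciable fluorescence.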
Test [3] can be described thus: qHTS RealTime-Glo MT Cell Viability Assay in HEK293 cells - 16 hour (AID 1224872). Further: nearly all actives have a fitted effect of over 50% in size. Further: potency means the concentration at half of the fitted maximal effect. In a few lines: (§3)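 Luminescence generated by NanoLuc from substrate produced by living HEK293 cells served as the viability signal. Each value reflects the reading at its stated time point during continuous 40 h compound exposure at 37 C.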
Test [4] is described as follows: qHTS RealTime-Glo MT Cell Viability Assay in HepG2 cells - 8 hour (AID 1224873). Further: nearly all actives have a fitted effect of over 55% in size. In a few lines: as §1
Test [5] can be described thus: qHTS RealTime-Glo MT Cell Viability Assay in HEK293 cells - 40 hour (AID 1224874). Further: nearly all actives have a fitted effect of over 50% in size. Further: potency means the concentration at half of the fitted maximal effect. The settings on record: RealTime-Glo luminescence; max response: stronger effect = lower value. The method, boiled down:
(§4)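 Kinetic, non-lysing viability readout. Seed HEK293 (600/well) with reagent, incubate 5 h at 37 C/5% CO2, pin 23 nL compound in DMSO, incubate at 37 C, read luminescence at 0, 8, 16, 24, 32, 40 h.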

The nature of test [6]: A CellTox Green Cytotoxicity Assay to monitor cytotoxicity in HEK293 cells - 24 hour (AID 1224875). Further: series mostly up to about 77 µM; nearly all actives have a fitted effect of over 45% in size. In a few lines: as §2
Test [7] is described as follows: qHTS RealTime-Glo MT Cell Viability Assay in HepG2 cells - 32 hour (AID 1224877). Further: nearly all actives have a fitted effect of over 55% in size. The method, boiled down:
(§5)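 Tox21 10K library screened in qHTS format on HepG2 cells carrying RealTime-Glo reagents. Compounds were added after a 5 h preincubation, and the luminescent signal from continuous culture was measured repeatedly during 40 h treatment.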

Test [8] in a line: A CellTox Green Cytotoxicity Assay to monitor cytotoxicity in HepG2 cells - 24 hour (AID 1224878). Further: nearly all actives have a fitted effect of over 45% in size. Further: potency means the concentration at half of the fitted maximal effect. In a few lines:
(§6)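 Cytotoxicity was tracked as dead-cell DNA fluorescence in HepG2 cells treated with test compounds at 37 C; each time-point value comes from one kinetic series spanning 0, 8, 16, 24, 32 and 40 h.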

Test [9] in a line: A CellTox Green Cytotoxicity Assay to monitor cytotoxicity in HepG2 cells - 40 hour (AID 1224879). Further: nearly all actives have a fitted effect of over 40% in size. Further: potency means the concentration at half of the fitted maximal effect. In a few lines:
as §6

Test [10] can be described thus: qHTS RealTime-Glo MT Cell Viability Assay in HEK293 cells - 0 hour (AID 1224880). Further: top concentration of the series differs between compounds; nearly all actives have a fitted effect of over 45% in size. The method, boiled down: as §4
Test [11] is described as follows: A CellTox Green Cytotoxicity Assay to monitor cytotoxicity in HEK293 cells - 32 hour (AID 1224881). Further: nearly all actives have a fitted effect of over 40% in size. Further: potency means the concentration at half of the fitted maximal effect. The method, boiled down: as §2
The nature of test [12]: A CellTox Green Cytotoxicity Assay to monitor cytotoxicity in HepG2 cells - 0 hour (AID 1224882). Further: nearly all actives have a fitted effect of over 35% in size. Further: potency means the concentration at half of the fitted maximal effect. The method, boiled down: as §6
The nature of test [13]: A CellTox Green Cytotoxicity Assay to monitor cytotoxicity in HepG2 cells - 32 hour (AID 1224883). Further: nearly all actives have a fitted effect of over 50% in size. Further: potency means the concentration at half of the fitted maximal effect. In a few lines:
as §6

A short description of test [14]: A CellTox Green Cytotoxicity Assay to monitor cytotoxicity in HEK293 cells - 8 hour (AID 1224884). Further: nearly all actives have a fitted effect of over 35% in size. Further: potency means the concentration at half of the fitted maximal effect. The method, boiled down:
as §2

Test [15] in a line: qHTS RealTime-Glo MT Cell Viability Assay in HepG2 cells - 16 hour (AID 1224885). Further: nearly all actives have a fitted effect of over 50% in size. The method, boiled down: as §5
Test [16] can be described thus: qHTS RealTime-Glo MT Cell Viability Assay in HEK293 cells - 24 hour (AID 1224886). Further: nearly all actives have a fitted effect of over 50% in size. Further: potency means the concentration at half of the fitted maximal effect. The method, boiled down: as §3
A short description of test [17]: qHTS RealTime-Glo MT Cell Viability Assay in HEK293 cells - 8 hour (AID 1224887). In a few lines:
as §4

A short description of test [18]: A CellTox Green Cytotoxicity Assay to monitor cytotoxicity in HEK293 cells - 16 hour (AID 1224888). Further: nearly all actives have a fitted effect of over 35% in size. In a few lines: as §2
Test [19] is described as follows: qHTS RealTime-Glo MT Cell Viability Assay in HepG2 cells - 0 hour (AID 1224889). Further: nearly all actives have a fitted effect of over 50% in size. The method, boiled down: as §5
A short description of test [20]: A CellTox Green Cytotoxicity Assay to monitor cytotoxicity in HepG2 cells - 16 hour (AID 1224876). Further: nearly all actives have a fitted effect of over 45% in size. Further: potency means the concentration at half of the fitted maximal effect. The method, boiled down: as §6
On the % scale 0 is the no-effect control and ±100 the full control effect.

Consider `CC1COc2ccccc2N1C(=O)C(Cl)Cl` (stereo unspecified), for which the Potency entry in test [1], in test [2], in test [3], in test [4], in test [6] and in test [7] was “inactive” throughout. The Potency result in test [8], in test [9], in [10], in test [11], in [12] and in test [13] was “inactive” in each case. Also, the Potency result in test [14], in test [15], in test [16], in test [17], in test [18] and in test [19] was “inactive” in each case. Also, the max response in test [5] was -21% (inactive).

Regarding `C=C(C)C(=O)OCCC[Si](OC)(OC)OC`, the Potency result in [1], in test [2], in test [3], in [4], in test [6] and in test [20] was “inactive” each time. The Potency entry in test [8], in test [9], in [11], in [12], in test [13] and in [14] was “inactive” in each case. Besides, the Potency result in test [15], in [16], in test [17] and in test [18] was “inactive” each time. Besides, the max response in [5] is 1.98% (inactive) and 0.0703% (inactive).

As for `C[C@@H]1O[C@@H](OC[C@H]2O[C@@H](Oc3c(-c4ccc(O)c(O)c4)oc4cc(O)cc(O)c4c3=O)[C@H](O)[C@@H](O)[C@@H]2O)[C@H](O)[C@H](O)[C@H]1O`, the Potency result in [1], in test [2], in test [3], in test [4], in [6] and in [20] was “inactive” throughout. Also, the Potency entry in test [7], in test [9], in [10], in test [11], in [12] and in [13] was “inactive” in each case. For the same compound, the Potency result in test [14], in test [15], in [16], in test [18] and in test [19] was “inactive” in each case. The max response in [5] was -1.83% (inactive) and 0.783% (inactive).

For `CC1CC(OC(=O)c2ccccc2O)CC(C)(C)C1` (stereo unspecified), the Potency result in test [1], in test [3], in [4], in test [6], in test [20] and in test [7] was “inactive” in each case. Further, the Potency result in test [8], in test [9], in test [11], in [12], in test [13] and in test [14] was “inactive” throughout. Moreover, the Potency entry in test [15], in test [16], in test [17] and in test [18] was “inactive” each time. In [2], the Potency was 48.5 µM (active) and inactive. Also, the max response in test [5] is -10.4% (inactive) and -7.39% (inactive) and -13.1% (inactive).

As for `OC1CCCC1`, the Potency result in [1], in [2], in test [3], in [4], in test [6] and in [20] was “inactive” each time. For the same compound, the Potency entry in [9], in test [10], in test [11], in [12], in [13] and in [14] was “inactive” throughout. Besides, the Potency result in test [15], in test [16], in [17], in test [18] and in [19] was “inactive” throughout. In addition, the max response in test [5] was 8.58% (inactive) and -2.67% (inactive).

Turning to `CCCCC(CC)COC(=O)CCCCCCCC(=O)OCC(CC)CCCC` (stereo unspecified), the Potency entry in test [1], in test [4], in test [7] and in [15] was “inactive” throughout. The Potency in test [2] is 49 µM (active) and inactive; in test [3], 24.5 µM (active) and inactive; in test [5], 4.9 µM (active); in [20], 49 µM (active); in [8], 49 µM (active); in test [9] it was 43.6 µM (active). The Potency in test [11] is 54.9 µM (active) and inactive; in [12], 54.9 µM (active) and inactive; in test [13], 49 µM (active); in [14] it was 54.9 µM (active) and inactive; in test [16] it was 24.5 µM (active) and inactive. Further, the max response in [5] was 4.32% (inactive).

With `OCCOCCOCCOCCO`, the Potency result in [1], in test [2], in [3], in [4], in [6] and in [7] was “inactive” throughout. For the same compound, the Potency result in test [8], in test [9], in [10], in [11], in test [12] and in [13] was “inactive” throughout. The Potency result in [14], in [15], in [16], in [18] and in [19] was “inactive” throughout. In test [5], the max response was 0.824% (inactive) and 6.75% (inactive).

For the compound `NC(=O)NNc1ccccc1`, the Potency result in [1], in test [2], in test [3], in test [4], in test [6] and in [7] was “inactive” throughout. The Potency entry in test [8], in test [9], in test [10], in test [11], in test [12] and in test [13] was “inactive” in each case. Moreover, the Potency result in test [14], in [15], in [16], in test [17] and in [18] was “inactive” each time. In addition, the max response in test [5] was 15.8% (inactive) and 8.69% (inactive).

As for `NC(=O)/N=N/C(N)=O`, the Potency result in test [1], in test [2], in test [3], in [4], in [6] and in test [20] was “inactive” each time. Also, the Potency entry in [9], in test [10], in test [11], in [12], in test [13] and in test [14] was “inactive” throughout. Moreover, the Potency entry in test [15], in test [16], in test [18] and in test [19] was “inactive” in each case. In addition, the max response in test [5] was 1.69% (inactive) and 1.16% (inactive).

Take `O=[N+]([O-])c1cc(N(CCO)CCO)ccc1NCCO`: the Potency result in test [1], in [2], in test [3], in test [4], in test [6] and in test [20] was “inactive” each time. For the same compound, the Potency result in test [7], in [8], in [9], in test [10], in test [11] and in test [12] was “inactive” in each case. For the same compound, the Potency result in [13], in [14], in test [15], in [16], in test [18] and in test [19] was “inactive” in each case. The max response in test [5] is 0.623% (inactive) and 8.81% (inactive).

As for `CC1(C)CC(N=C=O)CC(C)(CN=C=O)C1` (stereo unspecified), the Potency entry in test [1], in test [2], in test [3], in test [4], in [6] and in test [20] was “inactive” in each case. In addition, the Potency entry in test [7], in test [8], in [9], in test [10], in test [11] and in [12] was “inactive” throughout. Besides, the Potency entry in [13], in test [14], in test [15], in test [16], in test [17] and in test [18] was “inactive” in each case. Besides, the max response in test [5] was 8.76% (inactive) and 2.25% (inactive).

As for `Cc1cc(Cc2ccc(N)c(C)c2)ccc1N`, the Potency entry in test [1], in [2], in test [3], in test [4], in test [6] and in [20] was “inactive” each time. Besides, the Potency entry in [8], in [9], in [11], in test [12], in test [13] and in test [14] was “inactive” throughout. Moreover, the Potency entry in [15], in [16] and in test [18] was “inactive” in each case. The max response in test [5] was -20.5% (inactive) and -29% (inactive).

Regarding `O=[N+]([O-])C(CO)(CO)CO`, the Potency entry in test [1], in test [2], in test [3], in test [4], in [6] and in test [20] was “inactive” throughout. Moreover, the Potency entry in [7], in test [8], in [9], in test [10], in [11] and in test [12] was “inactive” throughout. For the same compound, the Potency entry in test [13], in test [14], in [15], in test [16] and in [18] was “inactive” throughout. For the same compound, the max response in test [5] was 10.8% (inactive).
